# According to the supplement of paper PMC7724964:
# Key:
# Test in all cases: phage ELISA signal ratio (GST-PRM binding over GST background); higher = stronger binding of peptide-phage to the PRM
# [1] = target: T1, TRIM11 268-461 SPRY (domain begin residue: 268, domain end residue: 461), Q96F44
# T1 chain: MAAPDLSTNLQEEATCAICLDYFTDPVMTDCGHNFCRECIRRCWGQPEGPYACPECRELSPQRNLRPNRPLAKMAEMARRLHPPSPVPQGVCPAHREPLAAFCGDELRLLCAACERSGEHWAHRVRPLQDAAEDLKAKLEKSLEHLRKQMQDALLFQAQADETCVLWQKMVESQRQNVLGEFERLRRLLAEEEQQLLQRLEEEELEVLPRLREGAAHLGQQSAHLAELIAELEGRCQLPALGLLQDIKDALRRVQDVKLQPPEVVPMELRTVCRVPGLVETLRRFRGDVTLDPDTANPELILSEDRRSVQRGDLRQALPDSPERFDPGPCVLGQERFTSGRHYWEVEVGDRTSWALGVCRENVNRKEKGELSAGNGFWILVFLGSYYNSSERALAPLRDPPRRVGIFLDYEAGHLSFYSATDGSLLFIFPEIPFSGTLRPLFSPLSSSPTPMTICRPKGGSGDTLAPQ
# In short: (§1)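 Human peptide recognition domains were expressed in 96-well plates as fusions to the C-terminus of glutathione S-transferase (GST) and selected against an M13 phage library displaying randomized hexadecapeptides, cysteine-free and glycine-flanked, on the gene-8 major coat protein. Five selection rounds were run, and approximately 48 individual clones from rounds 4 and 5 were tested by phage ELISA. Each value is the ELISA signal on the GST-domain fusion divided by the signal on GST alone. Positive clones were sequenced.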
# [2] = target: T2, TOM1L1 1-150 VHS (domain begin residue: 1, domain end residue: 150), O75674
# T2 chain: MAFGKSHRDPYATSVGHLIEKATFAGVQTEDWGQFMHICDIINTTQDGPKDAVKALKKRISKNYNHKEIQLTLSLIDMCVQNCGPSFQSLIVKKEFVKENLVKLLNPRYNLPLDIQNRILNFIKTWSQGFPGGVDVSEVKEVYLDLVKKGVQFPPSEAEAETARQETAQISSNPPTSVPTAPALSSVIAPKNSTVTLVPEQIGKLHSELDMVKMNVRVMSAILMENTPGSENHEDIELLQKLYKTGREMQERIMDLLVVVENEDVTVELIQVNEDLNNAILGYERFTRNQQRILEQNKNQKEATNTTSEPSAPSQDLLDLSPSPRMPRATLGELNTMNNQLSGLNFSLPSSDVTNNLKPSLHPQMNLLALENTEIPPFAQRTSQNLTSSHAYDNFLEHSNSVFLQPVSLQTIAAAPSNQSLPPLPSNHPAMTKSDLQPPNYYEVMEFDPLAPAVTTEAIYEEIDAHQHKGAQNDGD
# In short: as §1
# [3] = target: TOM1 1-153 VHS (domain begin residue: 1, domain end residue: 153), O60784
# In short: as §1
# [4] = target: T3, TOM1L2 1-153 VHS (domain begin residue: 1, domain end residue: 153), Q6ZVM7
# T3 chain: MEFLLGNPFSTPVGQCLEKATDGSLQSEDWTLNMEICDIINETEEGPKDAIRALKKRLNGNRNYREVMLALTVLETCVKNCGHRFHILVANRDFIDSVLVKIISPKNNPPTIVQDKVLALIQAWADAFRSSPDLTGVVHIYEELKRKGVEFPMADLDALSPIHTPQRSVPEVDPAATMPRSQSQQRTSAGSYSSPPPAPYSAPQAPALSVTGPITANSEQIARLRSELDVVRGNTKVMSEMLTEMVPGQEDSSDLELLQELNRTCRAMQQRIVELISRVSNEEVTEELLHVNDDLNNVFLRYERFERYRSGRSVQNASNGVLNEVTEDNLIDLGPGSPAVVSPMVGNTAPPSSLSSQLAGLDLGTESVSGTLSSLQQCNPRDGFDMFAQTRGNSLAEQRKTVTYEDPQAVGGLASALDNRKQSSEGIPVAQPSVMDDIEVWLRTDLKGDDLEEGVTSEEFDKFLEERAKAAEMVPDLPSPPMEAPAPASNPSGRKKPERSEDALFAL
# In short: as §1
# [5] = target: T4, TRIM10 292-481 SPRY (domain begin residue: 292, domain end residue: 481), Q9UDY6
# T4 chain: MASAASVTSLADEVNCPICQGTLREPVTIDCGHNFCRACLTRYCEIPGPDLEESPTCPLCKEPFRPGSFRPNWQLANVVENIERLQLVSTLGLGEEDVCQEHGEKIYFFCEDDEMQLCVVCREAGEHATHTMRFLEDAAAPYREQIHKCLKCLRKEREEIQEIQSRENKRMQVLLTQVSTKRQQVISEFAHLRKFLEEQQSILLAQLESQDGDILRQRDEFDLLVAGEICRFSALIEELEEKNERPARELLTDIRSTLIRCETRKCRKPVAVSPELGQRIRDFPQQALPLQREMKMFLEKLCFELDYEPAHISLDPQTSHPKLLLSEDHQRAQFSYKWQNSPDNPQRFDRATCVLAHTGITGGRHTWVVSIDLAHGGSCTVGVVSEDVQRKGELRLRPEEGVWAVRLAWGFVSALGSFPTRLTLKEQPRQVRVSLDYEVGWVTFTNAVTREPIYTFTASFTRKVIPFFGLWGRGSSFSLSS
# In short: as §1
# Chain of TOM1 1-153 VHS (domain begin residue: 1, domain end residue: 153), O60784 (O60784 whole entry): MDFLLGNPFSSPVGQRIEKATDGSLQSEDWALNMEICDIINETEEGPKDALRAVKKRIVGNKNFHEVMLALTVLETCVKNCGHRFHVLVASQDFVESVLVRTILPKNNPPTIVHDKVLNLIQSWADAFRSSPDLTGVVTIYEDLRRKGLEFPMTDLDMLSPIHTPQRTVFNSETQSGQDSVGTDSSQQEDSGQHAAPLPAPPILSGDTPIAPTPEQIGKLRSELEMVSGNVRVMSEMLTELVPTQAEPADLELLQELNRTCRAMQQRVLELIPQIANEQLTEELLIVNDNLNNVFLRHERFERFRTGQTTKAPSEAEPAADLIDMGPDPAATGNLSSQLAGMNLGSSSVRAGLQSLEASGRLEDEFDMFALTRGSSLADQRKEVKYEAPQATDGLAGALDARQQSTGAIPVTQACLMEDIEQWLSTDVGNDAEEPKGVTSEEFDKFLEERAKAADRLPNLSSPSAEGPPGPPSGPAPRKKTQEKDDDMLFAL
binder,measurement,setting,value
PFTYYSSEMYPWYIFG,phage ELISA signal ratio,[1],11.1
NNNWWMQWHVEEHEME,phage ELISA signal ratio,[2],4.26
NSWWLDYEERATLHGD,phage ELISA signal ratio,[3],9.5
DRKLSQQELALWAYII,phage ELISA signal ratio,[4],27.7
EWWLSYDPHWVETISA,phage ELISA signal ratio,[3],5.42
IEWEWLDSKEWWPKEF,phage ELISA signal ratio,[2],32.5
GLASYFADNYHLIFSE,phage ELISA signal ratio,[4],22.4
AFENNQQAILQYMMDV,phage ELISA signal ratio,[4],22.7
QHDWAPSYLWWDEWTM,phage ELISA signal ratio,[2],20.5
FVDWDIPSWWFQQVTS,phage ELISA signal ratio,[2],15.1
YQDWDWDPEMKRMVVS,phage ELISA signal ratio,[4],4.04
QVWWEAYEKRLHVETE,phage ELISA signal ratio,[3],8.09
DMLDWSWTEEVELWFQ,phage ELISA signal ratio,[2],24.5
WDEEDDHWWEHFFWFQ,phage ELISA signal ratio,[2],12.6
DDHLWHPSFKWWDEYV,phage ELISA signal ratio,[2],15.8
DFTWLHSEKWWPEEWG,phage ELISA signal ratio,[2],14.3
ETDKWVPSYLWWANYS,phage ELISA signal ratio,[2],16.8
YQMSWMPSEIWWLNYV,phage ELISA signal ratio,[2],9.38
QTPLEAFWEAYDSISW,phage ELISA signal ratio,[4],23.1
ADGWGWYENWVWPASM,phage ELISA signal ratio,[2],4.28
VSEGQWRPSYLWWTDD,phage ELISA signal ratio,[2],4.64
TEMWTPAQQALWAYIT,phage ELISA signal ratio,[4],8.79
KWNDDDWWTYFVSQVE,phage ELISA signal ratio,[4],20.3
PWWLEYEMPITRESPV,phage ELISA signal ratio,[3],4.45
LPPHWFDEMYSITAMY,phage ELISA signal ratio,[4],7.51
WEDGWLIPNAQDFQGM,phage ELISA signal ratio,[5],3.64
MMFAGLGTPNPYEVTT,phage ELISA signal ratio,[4],16.9
LEWTWYDTWTWPEESQ,phage ELISA signal ratio,[2],22
IEIPWTQEFIQHWTQG,phage ELISA signal ratio,[4],18.4
